Data on 7 compounds can be found in PubChem BioAssay (NCI).

This is part of a sample that, as a whole, favours compounds with a hit. Of some 83,000 tested, about 20% had one in any assay.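 Plates (96-well) were seeded with cells, treated with compound at one concentration, and incubated for 48 hours before percent growth was determined.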 A number with no mark means an inactive call. Calls of active or inactive are those of the source. Rule for the calls: active = growth percent below 10; inactive = the rest.

Some test systems named below: SK-MEL-2 melanoma; EKVX NSCLC; SN12C renal; UO-31 renal; TK-10 renal; ACHN renal; CAKI-1 renal; A498 renal; CCRF-CEM leukemia; MOLT-4 leukemia; SR leukemia; RPMI-8226 leukemia; OVCAR-8 ovarian; OVCAR-5 ovarian; OVCAR-4 ovarian; SK-OV-3 ovarian; IGROV1 ovarian; OVCAR-3 ovarian; HS 578T breast; NCI/ADR-RES ovarian.
Holding throughout (experiment): NCI-60 one-dose screen, 48 h (100 = growth as untreated, 0 = no growth, -100 = all killed)
Holding throughout (conditions): 10 µM unless noted

As to `O=C(COc1cccc(/C=C2\COc3ccccc3C2=O)c1)Nc1nccs1`, the growth is 65% in the experiment on SK-MEL-2 melanoma; 72.2% with EKVX NSCLC; 78.4% with SN12C renal; 67.3% with UO-31 renal; 64.2% with TK-10 renal; 88.2% with ACHN renal. The growth in the experiment on CAKI-1 renal is 83.5%; in the experiment with A498 renal it was 102%; in the experiment with CCRF-CEM leukemia it was -58.5% (active); in the experiment with MOLT-4 leukemia it was -48.4% (active); in the experiment with SR leukemia, -73.8% (active); in the experiment on RPMI-8226 leukemia it was -67% (active). The growth was 20.3% in the experiment with OVCAR-8 ovarian; 81.8% with OVCAR-5 ovarian; 97.2% with OVCAR-4 ovarian; 99.8% with SK-OV-3 ovarian; 5.16% (active) with IGROV1 ovarian; 73.8% in the experiment on OVCAR-3 ovarian. The growth in the experiment on HS 578T breast was -6.5% (active); in the experiment with NCI/ADR-RES ovarian, 45.6%.
Take `Cc1ccc(NC(=O)/C=C/c2ccccc2)c(C(N)=O)c1`: the growth was 67% in the experiment with SK-MEL-2 melanoma; 64.1% with EKVX NSCLC; 53.1% with SN12C renal; 46.7% in the experiment on UO-31 renal; 92.9% in the experiment on TK-10 renal; 57.7% in the experiment on ACHN renal. In addition, the growth with CAKI-1 renal was 6.55% (active); in the experiment with A498 renal, 53.8%; in the experiment on CCRF-CEM leukemia, 7.23% (active); in the experiment on MOLT-4 leukemia, 30.7%; in the experiment on SR leukemia, -23.3% (active); with RPMI-8226 leukemia it was 23.2%. For the same compound, the growth in the experiment with OVCAR-8 ovarian is 55.1%; with OVCAR-5 ovarian it was 51.8%; in the experiment on OVCAR-4 ovarian, 31.4%; in the experiment on SK-OV-3 ovarian it was 2.6% (active); in the experiment on IGROV1 ovarian, 91.4%; with OVCAR-3 ovarian it was -25.8% (active). The results for the growth in the experiment on HS 578T breast and in the experiment with NCI/ADR-RES ovarian were -3.46% (active) and 24.7%, respectively.
`Cc1ccc2c(C(C[N+](=O)[O-])c3ccccc3F)c(-c3ccccc3)[nH]c2c1` (centres undefined): the growth was 15.4% in the experiment on SK-MEL-2 melanoma; 56.3% with EKVX NSCLC; 54.5% in the experiment with SN12C renal; 47.5% in the experiment on UO-31 renal; 70.6% with TK-10 renal; 48.5% in the experiment with ACHN renal. For the same compound, the growth with CAKI-1 renal was 32.9%; with A498 renal, 32.5%; in the experiment with CCRF-CEM leukemia, 28.6%; in the experiment with MOLT-4 leukemia it was 25.9%; in the experiment with SR leukemia, 25.8%; with RPMI-8226 leukemia, 51.5%. For the same compound, the growth in the experiment on OVCAR-8 ovarian is 56.5%; with OVCAR-5 ovarian, 74.4%; in the experiment on OVCAR-4 ovarian it was 65.7%; with SK-OV-3 ovarian, 31.5%; in the experiment on IGROV1 ovarian it was 32%; in the experiment on OVCAR-3 ovarian, 13.2%. For the same compound, the growth is 33.8% in the experiment on HS 578T breast and 23.9% with NCI/ADR-RES ovarian.
Turning to `CCOC(=O)c1c(CN2CCN(C)CC2)nc2ccc(Cl)cc2c1-c1ccccc1`, the growth in the experiment with SK-MEL-2 melanoma is 80%; with EKVX NSCLC, 66.4%; in the experiment on SN12C renal, 92.8%; in the experiment on UO-31 renal, 47.3%; in the experiment on TK-10 renal, 82.6%; in the experiment on ACHN renal it was 91.7%. For the same compound, the growth in the experiment with CAKI-1 renal was 52.8%; in the experiment on A498 renal, 90.7%; in the experiment with CCRF-CEM leukemia, 37.7%; in the experiment on MOLT-4 leukemia, 32.5%; with SR leukemia, -2.55% (active); in the experiment with RPMI-8226 leukemia, 25.5%. For the same compound, the growth in the experiment with OVCAR-8 ovarian was 84%; in the experiment on OVCAR-5 ovarian it was 69%; with OVCAR-4 ovarian, 79.4%; with SK-OV-3 ovarian, 90.7%; with IGROV1 ovarian it was 50.1%; with OVCAR-3 ovarian it was 76.8%. Further, the growth in the experiment on HS 578T breast was 61%; in the experiment on NCI/ADR-RES ovarian, 68.7%.
In the case of `O=C1NC(=O)C(c2ccc(Cl)cc2Cl)N1` (centres undefined), the growth in the experiment with SK-MEL-2 melanoma is 110%; with EKVX NSCLC it was 113%; in the experiment with SN12C renal, 104%; in the experiment on UO-31 renal, 73.2%; with TK-10 renal, 98.1%; in the experiment on ACHN renal it was 110%. The growth is 100% in the experiment on CAKI-1 renal; 96.6% with A498 renal; 93.2% with CCRF-CEM leukemia; 94.3% in the experiment with MOLT-4 leukemia; 92.6% in the experiment with SR leukemia; 109% with RPMI-8226 leukemia. In addition, the growth with OVCAR-8 ovarian was 112%; in the experiment on OVCAR-5 ovarian, 106%; in the experiment on OVCAR-4 ovarian it was 113%; with SK-OV-3 ovarian, 108%; in the experiment with IGROV1 ovarian it was 114%; with OVCAR-3 ovarian, 112%. In addition, the growth with HS 578T breast was 102%; with NCI/ADR-RES ovarian it was 106%.
Take `O=C1OCC2=C1C(c1ccncc1)c1cc3c(cc1N2CCO)OCO3` (centres undefined): the growth with SK-MEL-2 melanoma is 107%; in the experiment with EKVX NSCLC, 101%; in the experiment on SN12C renal, 100%; in the experiment with UO-31 renal, 94.7%; in the experiment with TK-10 renal, 101%; with ACHN renal, 105%. Further, the growth in the experiment with CAKI-1 renal is 99.3%; with A498 renal, 90%; in the experiment on CCRF-CEM leukemia, 94%; in the experiment on MOLT-4 leukemia it was 107%; with SR leukemia, 122%; with RPMI-8226 leukemia, 103%. For the same compound, the growth was 98.8% in the experiment with OVCAR-8 ovarian; 100% in the experiment on OVCAR-5 ovarian; 100% with OVCAR-4 ovarian; 87.3% in the experiment with SK-OV-3 ovarian; 101% in the experiment on IGROV1 ovarian; 105% with OVCAR-3 ovarian. Also, the growth was 87% in the experiment with HS 578T breast and 104% in the experiment with NCI/ADR-RES ovarian.
For the compound `CCn1c(O)c(/C=N/NC(=O)C(C)c2ccc(CC(C)C)cc2)sc1=S` (centres undefined), the growth with SK-MEL-2 melanoma was 40.3%; in the experiment on EKVX NSCLC it was 41.1%; in the experiment on SN12C renal, 38%; in the experiment with UO-31 renal, 23.6%; in the experiment with TK-10 renal it was 56.5%; in the experiment with ACHN renal, 34.6%. Further, the growth in the experiment on CAKI-1 renal is 35.1%; in the experiment with A498 renal, 17.2%; in the experiment on CCRF-CEM leukemia, 12.9%; in the experiment on MOLT-4 leukemia it was 18.4%; in the experiment on SR leukemia it was 26.3%; in the experiment on RPMI-8226 leukemia, 1.77% (active). Moreover, the growth in the experiment on OVCAR-8 ovarian was 22.6%; in the experiment with OVCAR-5 ovarian, 52%; in the experiment on OVCAR-4 ovarian, 56.7%; with SK-OV-3 ovarian, 45.3%; in the experiment with IGROV1 ovarian, 24.1%; in the experiment on OVCAR-3 ovarian, 1.8% (active). For the same compound, the growth with NCI/ADR-RES ovarian is 5.41% (active).
